# Screening data from PubChem BioAssay.
# The full list was thinned out, with hits kept by preference.
# ST2 IL33 inh = inhibitors of human ST2 (IL1RL1) binding to IL-33, primary screen, biochemical, AlphaLISA; Interleukin-1 receptor-like 1 (Homo sapiens), Q01638; AlphaLISA ST2-Fc/biotin-IL-33 interaction, 1 h; inhibition, % for hits at 17 µM; hit rate 2.3% among 78,000; in the data active means inhibition above about 30%
# Target sequence (Q01638 whole entry, looked up): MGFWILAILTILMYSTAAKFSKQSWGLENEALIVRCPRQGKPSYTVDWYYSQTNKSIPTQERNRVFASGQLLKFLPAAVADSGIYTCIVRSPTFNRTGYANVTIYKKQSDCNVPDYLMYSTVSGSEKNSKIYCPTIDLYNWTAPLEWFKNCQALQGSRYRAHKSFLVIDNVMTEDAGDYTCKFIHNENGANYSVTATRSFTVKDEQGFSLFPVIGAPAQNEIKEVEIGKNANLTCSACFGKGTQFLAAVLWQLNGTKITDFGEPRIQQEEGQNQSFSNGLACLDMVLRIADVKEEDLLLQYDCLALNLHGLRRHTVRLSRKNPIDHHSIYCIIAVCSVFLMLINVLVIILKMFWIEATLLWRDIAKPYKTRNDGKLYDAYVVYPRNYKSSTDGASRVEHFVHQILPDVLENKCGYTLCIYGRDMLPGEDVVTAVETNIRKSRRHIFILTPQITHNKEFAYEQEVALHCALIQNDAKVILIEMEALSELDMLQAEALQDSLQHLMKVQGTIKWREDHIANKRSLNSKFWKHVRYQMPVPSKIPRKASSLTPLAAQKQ
# A number is an active result; 0 = inactive; ! = not active in a repeat.
SMILES,ST2 IL33 inh
COc1ccccc1NC1=CC(=NS(=O)(=O)c2ccc(C)cc2C)c2ccccc2C1=O,95.0%
CC1CC(C)CN(CCCNC(=O)c2cc3cc4ccc(Cl)cc4nc3o2)C1 (stereo not given),0
Cc1cc(C)n(-c2cc(N3CCN(C(=O)c4ccco4)CC3)ccc2[N+](=O)[O-])n1,0
CC(Cn1cncn1)NC(=O)c1ccc2nc(Cc3ccccc3F)oc2c1 (stereo not given),0
CCC1(C)Cc2c(sc3nc(SC)n(-c4ccc(OC)cc4)c(=O)c23)CO1 (stereo not given),0
N#C/C(=C\c1ccc(I)cc1)c1nc(-c2ccc([N+](=O)[O-])cc2)cs1,0
Cc1cc(NS(=O)(=O)c2ccc(NC(=O)C3CC3c3ccccc3)cc2)nc(C)n1 (stereo not given),0
COc1ccccc1C(=O)Nc1ccc(S(N)=O)cc1 (stereo not given),0
COc1ccccc1OCC(=O)Nc1sc2c(c1C(N)=O)CCCC2,0
Cc1ccccc1NC(=O)CCC(=O)Nc1ccccc1C,0
COc1ccccc1N1C(=O)C2CCC(C)CC2C1=O (stereo not given),0
O=C(O)c1ccc2c(c1)C(=O)/C(=C\c1ccco1)C2=O,71%
O=C1c2ccccc2C(=O)C1c1cccc2c1CCCC2,0
Cc1cc(C=O)c(C)n1-c1ccc(C(=O)O)c(Cl)c1,0
Cc1ccc2[nH]cc(CN3CCC(n4cc(CN5CCOCC5)nn4)CC3)c2c1,0
O=C(CSc1nc2ccccc2s1)Nc1nc2ccc([N+](=O)[O-])cc2s1,0
Cc1ccc(N2C(=O)C(N3C(=O)c4ccccc4C3=O)C2c2ccc(N(C)C)cc2)cc1F (stereo not given),31.0%!
CN(CC(O)Cn1c2ccccc2c2ccccc21)S(=O)(=O)c1ccc(Br)cc1 (stereo not given),0
CN(CCC#N)C(=O)c1c[nH]c2ccc(S(=O)(=O)Nc3ccccc3F)cc2c1=O,0
O=[N+]([O-])c1cc(CN2CCCCC2)ccc1O,0
O=C(CCCc1ccccc1)NCC1CCCO1 (stereo not given),0
COc1ccccc1-n1nc(C(=O)O)c2ccccc2c1=O,0
CC(=O)c1cccc(OCc2cc(C(=O)N(C)Cc3cccnc3)n[nH]2)c1,0
O=C(NC1CCCCC1)c1cn(C2CC2)cc(C(=O)N2CCOc3ccc(Cl)cc3C2)c1=O,0
CSc1ccc(-c2nc(CN3CCc4c(c(CO)nn4C)C3)c(C)o2)cc1,0
SMILES,ST2 IL33 inh
COc1ccc(/C=C2\N=C(c3ccc(C)cc3)OC2=O)cc1Br,0
CC(=O)Oc1ccc(N2C(=O)C3C4c5ccccc5C(C)(c5ccccc54)C3C2=O)cc1 (stereo not given),0
Cc1ccc(F)cc1-c1ccc(SCC(N)=O)cc1,0
c1cc(-c2ccc(CN3CCCCC3)cc2)[nH]n1,0
CC1CCN(c2nc(-c3ccccc3)c3c(N)[nH]nc3n2)CC1,0
COc1ccc(Cn2cnc([N+](=O)[O-])c2)cc1Br,0
O=C(CN1C(=O)/C(=C\c2ccc(Cl)cc2)Sc2ccccc21)NC1CCCC1,0
Cc1nccn1CCC(=O)N1CCc2c(cc(-c3ccccc3F)c(=O)n2Cc2ccncc2)C1,0
CCC(C)N=Cc1c(NCCO)nc2c(C)cccn2c1=O (stereo not given),0
Oc1ccc(Nc2nc(-c3ccccn3)cs2)cc1,0
CC(=O)N(CN1C(=O)c2ccc(Br)cc2C1=O)c1ccc(OCc2ccccc2)cc1,0
CC(=O)N1CCC(C(=O)N[C@H]2CCN3C(=O)N(c4cccc(C(F)(F)F)c4)C(=O)[C@@H]3C2)CC1,0
COc1cc(-c2ncnn2-c2cccc(Cl)c2C)cc(OC)c1OC,33.0%
Cc1ccc2c(C(=O)CN3CCOCC3)c(C)[nH]c2c1,32%
O=[N+]([O-])c1c(Nc2ccccc2)sc2ccccc12,37.0%
CC(C)NC(=O)Cn1c(=O)sc2ccccc21,0
NS(=O)(=O)c1ccc(NC(=O)c2ccc(-c3ccccc3)cc2)cc1,30.0%
O=C(O)c1cc(N2C(=O)C3CC=CCC3C2=O)ccc1Cl (stereo not given),0
NC(=O)CSc1nnc2c(n1)[nH]c1ccccc12,0
O=C(Nc1ccc(-c2nc3ncccc3o2)cc1)c1cccnc1,0
Cc1ccnc(NC(=O)C2CC(=O)N(c3ccc(F)cc3)C2)c1 (stereo not given),0
c1ccc2c3c([nH]c2c1)CN(Cc1ccsc1)CC3,0
CC(C)NC(=O)C1CC(=O)N(c2ccc(F)c(Cl)c2)C1 (stereo not given),0
COc1cccc(/C=C2\N=C(c3ccc(OC)c([N+](=O)[O-])c3)OC2=O)c1,0
COc1cc(/C=C2/SC(=Nc3ccccc3Cl)NC2=O)cc(OC)c1,0
SMILES,ST2 IL33 inh
O=S(=O)(N[C@H]1CO[C@H]2[C@@H]1OC[C@@H]2n1nnnc1Oc1ccc(-n2ccnc2)cc1)c1cccs1,0
O=C(Nc1nccs1)c1ccc2snnc2c1,0
CN(C)c1ccc(C=C2c3cc([N+](=O)[O-])cc([N+](=O)[O-])c3-c3c2cc([N+](=O)[O-])cc3[N+](=O)[O-])cc1,42.0%
Cn1c(SCCOc2ccccc2F)nc2ccccc21,0
N#C/C(=C\c1cccc(Br)c1)c1nc2ccccc2[nH]1,0
NC(=O)C1CCN(c2nc(O)c(C3=c4ccccc4=NC3=O)s2)CC1,0
Nc1ccc2[nH]c3ccccc3c2c1,66.0%
CNc1nc2c(C)cccn2c(=O)c1C=NCCO,83%
CCN(CC)CCNC(=O)CN1C(=O)/C(=C\c2ccc(C(F)(F)F)cc2)Sc2ccccc21,37%
COCCNC(=O)c1cc2cc3ccc(Cl)cc3nc2o1,0
Nc1nc2ccc(Oc3ccc4nc(N)sc4c3)cc2s1,0
COc1ccccc1NC1=CC(=NS(=O)(=O)c2ccccc2)c2ccccc2C1=O,95.0%
COc1ccc(/C=C2\N=C(c3cccc(I)c3)OC2=O)cc1[N+](=O)[O-],0
O=C(NCc1ccccn1)c1cc2c(=O)oc3ccccc3c2s1,0
COc1ccc(C2=NN(CN3C(=O)C(=O)c4ccccc43)C(c3ccccc3)C2)cc1 (stereo not given),36%
Cc1[nH]nc(NN)c1Cl,55%
Cc1cc(C)cc(N(CC(=O)N2CCN(C)CC2)S(=O)(=O)c2ccccc2)c1,0
CCOC(=O)N1CCN(Cc2ccc(F)c(F)c2)CC1,0
O=C(Nc1cccc(C(F)(F)F)c1)N[C@H]1CO[C@H]2[C@@H]1OC[C@H]2OC(=O)Nc1ccc(Oc2ccccc2)cc1,31.0%
COc1ccc(C2CC(=O)N3CN(Cc4ccccc4)CSC3=C2C#N)cc1 (stereo not given),0
CC(C)C(Nc1ccc(C(F)(F)F)cc1[N+](=O)[O-])C(=O)O (stereo not given),0
O=[N+]([O-])c1cc(C=Nc2ccc(-c3nc4ncccc4o3)cc2)ccc1Cl,0
COCCN(CCOC)C(=O)[C@@H](C)C1CC[C@@]2(C)CC[C@H](NC(=O)c3ccncc3)[C@@H](C)[C@@H]2[C@H]1O (stereo not given in full),0
O=C(CCc1nc(-c2ccccc2F)no1)N1CCN(c2ccccc2F)CC1,0
C/C=C(\C)C(=O)OC(COc1c2occc2c(OC)c2ccc(=O)oc12)C(C)(C)O (stereo not given),0
CCOc1ccc([N+](=O)[O-])cc1C1Nc2ccccc2-c2nnc(SC)nc2O1 (stereo not given),0
Cc1nc2ccc(C(=O)N3CCCC(Nc4ccc(C)c(C)c4)C3)cc2[nH]1 (stereo not given),0
O=C(O)c1cccc(N2C(=O)C3C4C=CC(O4)C3C2=O)c1 (stereo not given),0
